# HSP90 refold inh = HSP90 inhibitors, primary screen, cell lysate, luminescence. Rabbit reticulocyte lysate, luciferase refolding luminescence, 3 h. inhibition, % at 5.6 µM. hit rate 0.91% among 290,000;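 active = inhibition above the screen-wide mean plus 3 SD, computed separately per campaign, cut at about 16% in these data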;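 note: 0% = DMSO wells and 100% = 60 µM geldanamycin wells; inhibitors lower the luminescence because luciferase stays unfolded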
# aSyn 5UTR inh = MLPCN primary screen, SNCA 5' untranslated region; alpha-synuclein 5'UTR reporter, inhibitor activity; inhibition, % (tested at 7.5 µM); hit rate 0.82% among 300,000; AID 1813, 2009; in the data active = inhibition above about 60%;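 note: H4 neuroglioblastoma cells stably carrying SNCA 5'UTR luciferase fusion; 0% = DMSO wells and 100% = positive control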
# TROY NFkB inh = inhibitors of TROY-driven NF-kB signaling, primary screen, Q293 LMP1-TROYcd cells, NF-kB luciferase, uHTS; Q293 LMP1-TROYcd NF-kB luciferase reporter, 4 h; inhibition, % at 10 µM; hit rate 0.98% among 360,000; AID 1347056, 2019;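 active = compounds whose plate-normalised and pattern-corrected inhibition of the luciferase reporter signal at the single screening dose is 50% or more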
# TWEAK Fn14 block = inhibitors of TWEAK-Fn14 signaling, primary screen, luciferase reporter cells, uHTS. inhibition, % at 10 µM. AID 1159606, 2016. hit rate 2% among 360,000. TWEAK-stimulated Fn14 reporter cells, luciferase luminescence, 8 h; in the data active = inhibition above about 50%
# C8 TRAIL sens = viability loss with TRAIL in NB7+C8 cells, primary screen, TRAIL sensitizer project, cell-based, ATPlite luminescence | inhibition (viability loss, TRAIL sensitization), % at 10 µM | hit rate 1% among 360,000 | AID 624354, 2012;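 active = compounds causing at least 50% loss of cell viability in the single-dose screen, relative to plate controls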
# HIF-2a block = HIF-2a reporter inhibitors, primary screen, luminescence, 786-0 RCC cells; 786-0 RCC cells HIF-2a reporter, luciferase luminescence, overnight; hit rate 0.72% among 360,000; inhibition, % at 18.8 µM;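 active = inhibition of the luminescence signal of 40% or more relative to plate controls, in a single-dose primary screen at 18.75 µM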
# Mdm2-MdmX confirm = retested Mdm2-MdmX interaction blockers, confirmation, cell-based, luminescence, single concentration, set 2 | shares compounds with HIF-2a block | SaOS-2 split-luciferase Mdm2/MdmX complementation | inhibition, % at 8 µM | hit rate 99% among 740;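 active = mean inhibition of the luminescence signal across two replicates at or above 26 percent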
# Target sequence (O15151 whole entry, looked up): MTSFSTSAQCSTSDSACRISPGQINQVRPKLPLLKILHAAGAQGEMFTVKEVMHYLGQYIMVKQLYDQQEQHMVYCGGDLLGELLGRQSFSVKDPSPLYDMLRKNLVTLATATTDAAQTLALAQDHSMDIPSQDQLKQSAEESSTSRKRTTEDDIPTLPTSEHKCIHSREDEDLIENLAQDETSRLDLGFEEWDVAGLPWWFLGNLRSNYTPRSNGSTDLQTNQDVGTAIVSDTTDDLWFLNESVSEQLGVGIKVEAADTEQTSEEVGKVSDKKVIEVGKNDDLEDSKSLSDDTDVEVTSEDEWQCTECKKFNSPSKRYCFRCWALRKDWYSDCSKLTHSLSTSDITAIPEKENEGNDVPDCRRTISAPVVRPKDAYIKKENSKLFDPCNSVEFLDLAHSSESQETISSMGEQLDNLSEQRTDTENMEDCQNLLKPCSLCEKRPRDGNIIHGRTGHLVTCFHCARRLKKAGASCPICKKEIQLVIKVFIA
# Target sequence (Q00987 whole entry, looked up): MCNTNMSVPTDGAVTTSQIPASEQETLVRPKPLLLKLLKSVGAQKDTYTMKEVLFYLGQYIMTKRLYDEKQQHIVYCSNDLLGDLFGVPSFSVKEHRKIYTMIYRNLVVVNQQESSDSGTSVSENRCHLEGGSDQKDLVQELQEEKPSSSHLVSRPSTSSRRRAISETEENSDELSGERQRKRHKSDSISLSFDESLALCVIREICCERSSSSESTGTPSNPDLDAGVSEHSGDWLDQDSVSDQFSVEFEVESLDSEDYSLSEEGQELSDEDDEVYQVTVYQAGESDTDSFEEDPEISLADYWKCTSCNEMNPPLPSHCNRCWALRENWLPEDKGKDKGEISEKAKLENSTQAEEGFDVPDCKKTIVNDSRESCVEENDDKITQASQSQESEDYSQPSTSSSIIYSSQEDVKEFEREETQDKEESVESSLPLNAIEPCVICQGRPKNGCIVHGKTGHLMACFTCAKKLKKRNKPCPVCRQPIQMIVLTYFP
# HIF-2a conf = HIF-2a reporter inhibitor retest, confirmation, luminescence, 786-0 RCC cells | hit rate 56% among 1,800 | inhibition, % at 18.8 µM | shares compounds with HIF-2a block | HIF-2a luciferase reporter luminescence, overnight;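 active = mean inhibition across four replicates of at least 40 percent at the single tested concentration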
# HIF-1a cs = HIF-1a luciferase reporter signal reduction – MiaPaCa-2 cells, single concentration, counter-screen for HIF-2a inhibitor project, confirmation; shares compounds with HIF-2a block; inhibition, % at 18.8 µM; MiaPaCa-2 HIF-1a luciferase reporter, desferoxamine, overnight; AID 651589, 2012; hit rate 72% among 1,800;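 active = mean inhibition of the reporter signal across four replicates at the single tested dose of 50% or more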
# * = called active by the depositor; x = no result shown. This is a sample that favours compounds with a hit; in the whole collection about 3.9% have one here.
SMILES,HSP90 refold inh,aSyn 5UTR inh,TROY NFkB inh,TWEAK Fn14 block,C8 TRAIL sens,HIF-2a block,HIF-2a conf,HIF-1a cs,others
CCOC(=O)C1CCN(C(=O)CCc2c(C)nc3cc(-c4ccccc4)nn3c2C)CC1,-1,66*,-34,2,15,69*,84*,45,
CC(C)N1CC(=O)N2CSCC2C1=O (stereo not drawn),x,x,-5,-11,-5,3,x,x,
N#C/C(=C\c1ccco1)C(=O)NCc1ccccc1,0,-25,8,10,-3,18,x,x,
Cc1ccc(S(=O)(=O)N(C)C[C@@H]2OCc3cn(nn3)CCCC(=O)N([C@@H](C)CO)C[C@H]2C)cc1,x,x,-11,9,-1,3,x,x,
Nc1c(C(=O)N2CCOCC2)sc2nc3c(cc12)CCCC3,3,76*,29,0,57*,46*,47*,32,
COC(=O)[C@]12CCCCC=C1N(Cc1ccc3c(c1)OCO3)C(=O)[C@H](CC(=O)NCCCN1CCCC1=O)C2,x,x,x,x,-2,5,x,x,
CC(=O)Nc1ccc(-c2ccnc3c2CC(C)(C(=O)Nc2cccc(C(C)=O)c2)O3)cc1 (stereo not drawn),x,x,-18,-60,0,10,x,x,
c1ccc(-c2cc(-c3ccccc3)on2)cc1,5,-152,-52,-17,22,-307,x,x,
C/C(=N\NC(=S)Nc1cc(S(=O)(=O)N2CCOCC2)ccc1Cl)c1ccccc1F,4,31,-9,-10,6,70*,25,87*,
CC(Nc1nc(-c2ccc(F)cc2)cs1)c1nc2cc(Cl)c(N3CCCCC3)cc2n1CCOCCO (stereo not drawn),x,-46,-14,-16,4,-12,x,x,
Cc1nn(-c2ccc(Cl)cc2)c(Cl)c1/C=C(\C#N)C(N)=O,-2,-45,-4,8,13,1,x,x,
O=C(NCCc1ccccc1)c1ccc(-c2ccc(F)c(F)c2)c2ccoc12,x,x,-61,-104,-5,-153,x,x,
CCCCCCCCCc1conc1C(=O)/C=C/c1ccco1,x,x,x,x,-3,6,x,x,
COC(=O)c1ccc2c(c1)C(C)(C)C(/C=C/c1ccccc1O)=[N+]2C,3,118*,14,87*,36,96*,99*,105*,Mdm2-MdmX confirm=103*
COc1ccc(C(=O)NC2CC(C)(C)NC(C)(C)C2)cc1S(=O)(=O)N1CCOCC1,x,x,-18,-7,-5,11,x,x,
O=C(C#Cc1ccccc1)c1ccc([N+](=O)[O-])cc1,4,-95,36,8,20,40*,-2,89*,Mdm2-MdmX confirm=103*
O=C(Nc1nc(-c2cccs2)cs1)c1ccc([N+](=O)[O-])o1,x,x,-19,35,46,-10,x,x,
CN(C)c1ccc(/C=C2\N=C(c3ccc(Cl)c([N+](=O)[O-])c3)NC2=O)cc1,-1,-26,-1,-7,32,15,x,x,
CN1OC[C@@H]2CN(S(=O)(=O)c3ccccc3)[C@H](c3ccccc3Br)C[C@@H]21,x,x,2,10,-17,11,x,x,
CCOC(=O)Cc1csc(N/N=C/c2ccccc2)n1,7,-23,-32,-3,7,41*,38,6,
O=C(CCCOc1ccc(Cl)cc1Cl)NCCc1ccccn1,4,-59,69*,31,12,59*,57*,80*,
Cc1nc2ccccn2c1C(=O)/C=C/c1cccc([N+](=O)[O-])c1,-2,1,36,94*,-48,75*,2,33,
CCOCCCNC1=C(Cl)C(=O)c2ccccc2C1=O,6,-32,-29,-1,-15,30,x,x,
